Compounds without any hit were thinned out: in the full panel of roughly 83,000, 20% have a hit.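 Method: cells in 96-well plates; compound added at one concentration; 48 h incubation; percent growth measured; values under 10 scored active.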
Tests used:
Assay in all cases: NCI-60 one-dose screen, 48 h (100 = growth as untreated, 0 = no growth, -100 = all killed)
Conditions in all cases: 10 µM
NCI-H23 lung = tested on: NCI-H23 lung
NCI-H226 lung = tested on: NCI-H226 lung
NCI-H322M lung = tested on: NCI-H322M lung
HOP-62 NSCLC = tested on: HOP-62 NSCLC
NCI-H460 lung = tested on: NCI-H460 lung
HOP-92 NSCLC = tested on: HOP-92 NSCLC
NCI-H522 lung = tested on: NCI-H522 lung
A549/ATCC NSCLC = tested on: A549/ATCC NSCLC
786-0 renal = tested on: 786-0 renal
COLO 205 colon = tested on: COLO 205 colon
DU-145 prostate = tested on: DU-145 prostate
K-562 leukemia = tested on: K-562 leukemia
MALME-3M melanoma = tested on: MALME-3M melanoma
MDA-MB-231 breast = tested on: MDA-MB-231 breast
RXF 393 renal = tested on: RXF 393 renal
SF-268 CNS = tested on: SF-268 CNS
SF-295 CNS = tested on: SF-295 CNS
SF-539 CNS = tested on: SF-539 CNS
UACC-257 melanoma = tested on: UACC-257 melanoma
M14 melanoma = tested on: M14 melanoma

Measured: growth

CCOC(=O)C1=C(C)NC(=O)NC1c1cccs1 (stereo not drawn)
inactive: NCI-H23 lung 98.4% | NCI-H226 lung 110% | NCI-H322M lung 111% | HOP-62 NSCLC 109% | NCI-H460 lung 118% | HOP-92 NSCLC 107% | NCI-H522 lung 101% | A549/ATCC NSCLC 94.8% | 786-0 renal 106% | COLO 205 colon 107% | DU-145 prostate 122% | K-562 leukemia 103% | MALME-3M melanoma 110% | MDA-MB-231 breast 110% | RXF 393 renal 99.7% | SF-268 CNS 108% | SF-295 CNS 112% | SF-539 CNS 103% | UACC-257 melanoma 102% | M14 melanoma 111%

CC(C)OC(=O)c1cc(NC(=S)OC(C)C)ccc1Cl
inactive: NCI-H23 lung 79.7% | NCI-H226 lung 86.6% | NCI-H322M lung 85.8% | HOP-62 NSCLC 91.5% | NCI-H460 lung 108% | HOP-92 NSCLC 73.8% | NCI-H522 lung 77.4% | A549/ATCC NSCLC 70.6% | 786-0 renal 82.2% | COLO 205 colon 102% | DU-145 prostate 83.8% | K-562 leukemia 73.7% | MALME-3M melanoma 67.6% | MDA-MB-231 breast 72.7% | RXF 393 renal 35.8% | SF-268 CNS 92% | SF-295 CNS 83.5% | SF-539 CNS 89.6% | UACC-257 melanoma 78.9%

O=S(=O)(O)CC(O)CN1CCN(CCO)CC1 (stereo not drawn)
inactive: NCI-H23 lung 94.2% | NCI-H226 lung 108% | NCI-H322M lung 112% | HOP-62 NSCLC 110% | NCI-H460 lung 114% | HOP-92 NSCLC 86.2% | NCI-H522 lung 89% | A549/ATCC NSCLC 98.8% | 786-0 renal 105% | COLO 205 colon 106% | DU-145 prostate 111% | K-562 leukemia 97.4% | MALME-3M melanoma 114% | MDA-MB-231 breast 119% | RXF 393 renal 105% | SF-268 CNS 109% | SF-295 CNS 119% | SF-539 CNS 111% | UACC-257 melanoma 97.8% | M14 melanoma 105%

N#Cc1c(N)sc(=S)c2c1CCCC2
inactive: NCI-H23 lung 101% | NCI-H226 lung 104% | NCI-H322M lung 123% | HOP-62 NSCLC 104% | NCI-H460 lung 115% | HOP-92 NSCLC 103% | NCI-H522 lung 102% | A549/ATCC NSCLC 105% | 786-0 renal 104% | COLO 205 colon 111% | DU-145 prostate 113% | K-562 leukemia 113% | MALME-3M melanoma 119% | MDA-MB-231 breast 111% | RXF 393 renal 118% | SF-268 CNS 104% | SF-295 CNS 110% | SF-539 CNS 110% | UACC-257 melanoma 110% | M14 melanoma 116%

COC(=O)/C=C\C(=O)OC
inactive: NCI-H23 lung 106% | NCI-H226 lung 114% | NCI-H322M lung 125% | HOP-62 NSCLC 113% | NCI-H460 lung 111% | HOP-92 NSCLC 95.4% | NCI-H522 lung 89.2% | A549/ATCC NSCLC 100% | 786-0 renal 103% | COLO 205 colon 118% | DU-145 prostate 120% | K-562 leukemia 107% | MALME-3M melanoma 139% | MDA-MB-231 breast 104% | RXF 393 renal 110% | SF-268 CNS 113% | SF-295 CNS 114% | SF-539 CNS 103% | UACC-257 melanoma 106% | M14 melanoma 107%

O=C(Nc1cc(-c2ccccc2)[nH]n1)c1ccc(Cl)cc1
inactive: NCI-H23 lung 87.8% | NCI-H226 lung 88.4% | NCI-H322M lung 79.4% | HOP-62 NSCLC 88.3% | NCI-H460 lung 56% | HOP-92 NSCLC 81.4% | NCI-H522 lung 72.5% | A549/ATCC NSCLC 70.3% | 786-0 renal 79.5% | COLO 205 colon 104% | DU-145 prostate 77.6% | K-562 leukemia 61.1% | MALME-3M melanoma 92.6% | MDA-MB-231 breast 114% | RXF 393 renal 32.4% | SF-268 CNS 74.2% | SF-295 CNS 71.2% | SF-539 CNS 66.2% | UACC-257 melanoma 77.9% | M14 melanoma 64.4%

COc1cc(C(=O)N/N=C/c2cccc([N+](=O)[O-])c2)cc(OC)c1OC
inactive: NCI-H23 lung 61.7% | NCI-H226 lung 77.8% | NCI-H322M lung 87.2% | HOP-62 NSCLC 77.1% | NCI-H460 lung 18.5% | HOP-92 NSCLC 70.7% | NCI-H522 lung 19.6% | A549/ATCC NSCLC 65.7% | 786-0 renal 78.2% | COLO 205 colon 30.2% | DU-145 prostate 87.4% | K-562 leukemia 35.8% | MALME-3M melanoma 40.1% | MDA-MB-231 breast 65.1% | RXF 393 renal 60% | SF-268 CNS 73.6% | SF-295 CNS 48.2% | SF-539 CNS 66.2% | UACC-257 melanoma 76.3% | M14 melanoma 29.9%

CC(=O)OCC1=CC2OC(=O)C3=COC(OC4OC(CO)C(O)C(O)C4O)C1C32 (stereo not drawn)
inactive: NCI-H23 lung 72.4% | NCI-H226 lung 105% | NCI-H322M lung 104% | HOP-62 NSCLC 108% | NCI-H460 lung 120% | HOP-92 NSCLC 89.3% | NCI-H522 lung 93.5% | A549/ATCC NSCLC 138% | 786-0 renal 98.9% | COLO 205 colon 114% | DU-145 prostate 114% | K-562 leukemia 121% | MALME-3M melanoma 96.5% | MDA-MB-231 breast 113% | RXF 393 renal 36.8% | SF-268 CNS 120% | SF-295 CNS 112% | SF-539 CNS 109% | UACC-257 melanoma 102%
